Data: ChEMBL document CHEMBL3433997, “St. Jude Leishmania screening dataset” (2016)

The compounds below were run against Solute carrier family 2, facilitated glucose transporter member 1 (Homo sapiens) (UniProt P11166) (assay: ST_JUDE_LEISH: Cytotoxicity at 2uM final concentration against transgenic Leishmania Mexicana promastigotes LmGLUT1 that are glucose transport deficient and complemented with the human glucose transporter GLUT1. Activity is measured by DNA content using SYBR green in vitro).
Solute carrier family 2, facilitated glucose transporter member 1 (Homo sapiens), sequence (P11166 whole entry): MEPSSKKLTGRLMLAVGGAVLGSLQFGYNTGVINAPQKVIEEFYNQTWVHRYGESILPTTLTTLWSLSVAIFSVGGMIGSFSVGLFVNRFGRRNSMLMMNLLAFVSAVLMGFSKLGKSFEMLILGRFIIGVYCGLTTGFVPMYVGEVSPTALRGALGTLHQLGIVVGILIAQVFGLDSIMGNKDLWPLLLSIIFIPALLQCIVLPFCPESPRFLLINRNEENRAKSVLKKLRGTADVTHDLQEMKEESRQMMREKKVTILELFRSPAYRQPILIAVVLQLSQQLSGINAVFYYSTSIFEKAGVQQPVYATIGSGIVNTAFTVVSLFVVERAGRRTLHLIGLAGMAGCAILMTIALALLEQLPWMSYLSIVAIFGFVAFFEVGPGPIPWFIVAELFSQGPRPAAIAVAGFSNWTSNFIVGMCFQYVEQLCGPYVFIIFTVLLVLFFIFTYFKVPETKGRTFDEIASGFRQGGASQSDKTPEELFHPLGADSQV
Assay type: functional
For `CN(C)c1ccc(CN2CCC(NC(=O)c3ccc(-c4ccc(N(C)C)cc4)s3)CC2)cc1`, the inhibition was 1.4%. In the case of `COc1cc(F)c2nccc([C@@H](O)CN3CCC(NCc4ccc5c(n4)NC(=O)CS5)C(F)C3)c2c1` (stereo not given in full), the inhibition is reported as 3.18%. Work on `CS(=O)(=O)c1ccc(CNCc2ccc(-c3ccc(-c4nc5cc(F)ccc5[nH]4)s3)cc2)cc1` yielded an inhibition of 11.6%. Work on `CCC1=C(CC2NCCc3cc(OC)c(OC)cc32)CC2c3cc(OC)c(OC)cc3CCN2C1` (stereo not given) yielded an inhibition of 87.8%. For `COc1ccc(-c2nc(NC(=O)Cc3cccc(OC)c3)sc2C)cc1`, the inhibition was 0.19%. In the case of `CC(NCCC1CCC(NC(=O)N[C@H](C)C(O)(c2ccccc2)c2ccccc2)CC1)c1cccc2ccccc12` (stereo not given in full), the inhibition is reported as 16.8%. `CCCCCCNCCOc1ccc(-c2nc(-c3ccccc3)c(-c3ccccc3)[nH]2)cc1` showed an inhibition of 4.61%. `CC(C)Cn1cc(C2CCN(CCN3CCC(CNC(=O)c4ccc(-c5ccc(C(F)(F)F)cc5)cc4)CC3)CC2)c2ccccc21` was tested, and the inhibition was 2.78%. Compound `O=c1[nH]ccc2nc(N[C@@H]3CCNC3)nc(Nc3cccc(S(=O)(=O)N4CCOCC4)c3)c12` has an inhibition of 2.94%. `COC(=O)C(NC(=O)NC1CCN(c2ccnc(Nc3ccc(F)cc3)n2)C1)c1ccccc1` (stereo not given) showed an inhibition of -3.11%. `CC(C)CN1C(=O)c2ccc(C(=O)Nc3nccs3)cc2C1=O` showed an inhibition of 1.07%. Compound `CC1CCCCN1CCCNc1ncc2c(-c3ccc(NC(=O)Nc4cc(C(F)(F)F)ccc4F)c(F)c3)nn(C)c2n1` (stereo not given) has an inhibition of 1.38%. Work on `Cc1nc(C)c(-c2ccc(Sc3ccc(Cl)cc3)cc2)c(O)c1Br` yielded an inhibition of -2.06%. In the case of `CC1(C)CC(NC(=O)NC2CCN(Cc3ccccc3)CC2)CC(C)(CNC(=O)NC2CCN(Cc3ccccc3)CC2)C1` (stereo not given), the inhibition is reported as 5.31%. `O=C(NCCCN1CCOCC1)c1cccc(Nc2nccc(Nc3ccc(Oc4ccccc4)cc3)n2)c1` showed an inhibition of 2.39%. With `O=C(Nc1cccc(F)c1)NC1CCN(c2ccnc3cc(Cl)ccc23)C1` (stereo not given) the inhibition was 2.72%. Compound `CC(C)Cn1c(Sc2ccc(C#N)c([N+](=O)[O-])c2)nnc1-c1ccccc1Cl` has an inhibition of 3.45%. Work on `CC[C@H](C)CNC(=O)c1ccc(-c2cccc(CN3CCC(N4CCCC4)CC3)c2)nc1` yielded an inhibition of 0.61%. `CN(C)c1nc2cc(-n3cnc4cc(-c5ccc(Cl)cc5)sc4c3=O)ccc2n1CCCN1CCCCC1` was tested, and the inhibition was 9.33%. For `Cc1ccc(-n2ncc(C(=O)Nc3cc(Cl)cc(Cl)c3)c2C2CCNCC2)cc1C`, the inhibition was 3.26%. Compound `Cc1c(CNCCN2CCCCC2)c(C(=O)O)c(C)n1Cc1ccc(Cl)cc1` has an inhibition of -0.09%. In the case of `Cc1cccc2nc(-c3ccc(-c4ccc(NC(=O)C(C)CN5CCN(C)CC5)cc4)s3)[nH]c12` (stereo not given), the inhibition is reported as 3.39%. In the case of `CCn1ccc2c(N3CCCCS3(=O)=O)cc(C(=O)N[C@@H](Cc3ccccc3)[C@H](O)CNC3CCCCC3)cc21`, the inhibition is reported as 5.11%. Compound `C=CCN(C(=O)c1ccc(Cl)c([N+](=O)[O-])c1)c1nc(-c2ccccc2)cs1` has an inhibition of 10.6%. `CN1CCN(c2ccnc3ccc(NC(=O)Nc4ccccc4Br)cc23)CC1` showed an inhibition of -3.53%. With `COc1ccc(-c2csc(N(CCCN(C)C)C(=O)c3cc4c(C)nn(-c5ccccc5)c4s3)n2)cc1` the inhibition was 0.66%. Compound `O=C(N[C@@H](Cc1ccccc1)C(=O)NC1CCCc2ccccc21)c1ccc(O)c(-c2ccc(Cl)c(Cl)c2)c1` (stereo not given in full) has an inhibition of 0.59%. `O=C(Nc1ccc2c(c1)CCN2C1CCN(Cc2cccc3cc[nH]c23)C1)c1ccco1` (stereo not given) showed an inhibition of 0.46%. `CN(Cc1ccncc1)C(Cc1ccccc1)C1CCN(Cc2ccc(O)c(Cl)c2)CC1` (stereo not given) gave an inhibition of 1.88%. In the case of `CCC[C@@H]([C@@H](CC(C)C)C(=O)N[C@@H](CCCCNC(=O)OCc1ccccc1)C(=O)Nc1ncccn1)N(O)C=O`, the inhibition is reported as 19.1%. With `COc1ccc2nccc([C@@H](O)CN3CCC(NC(=O)c4cccc(C(=O)c5ccccc5)c4)CC3)c2c1` the inhibition was -1.15%. For `CN1CCCC1CCNc1ncc2c(-c3ccc(NC(=O)Nc4cc(C(F)(F)F)ccc4F)c(F)c3)nn(C)c2n1` (stereo not given), the inhibition was -1.71%. In the case of `O=c1cc(NCCCNCc2ccc(Cl)c(Cl)c2)[nH]c2cc(F)cc(F)c12`, the inhibition is reported as 3.21%. `CN(C(=O)/C=C/c1cc(C(F)(F)F)ccc1F)C1CCN(CCCCCNC(=O)/C=C/c2ccc(Cl)c(Cl)c2)CC1` was tested, and the inhibition was 3.67%. In the case of `Cc1noc(C)c1-c1ccc2c(Nc3ccccc3C(C)(C)C)c(C(=O)NCc3cccc4ccccc34)cnc2c1`, the inhibition is reported as 2.41%. Compound `O=C1CN(C(=O)CCC2CCCC2)C(c2ccc(F)cc2)c2cc(F)ccc2N1` (stereo not given) has an inhibition of 5.81%. Compound `CCC1CN(CCCn2c3ccccc3c3ccccc32)C(CC)CN1` (stereo not given) has an inhibition of -0.46%. With `O=C(/C=C/c1cccc(Cl)c1)NCCCCCN1CCC(c2c[nH]c3ccccc23)CC1` the inhibition was 3.67%. Compound `CN(C)CCN(C)Cc1ccc(-c2ccc(NS(=O)(=O)c3cccc4cccnc34)cc2)cc1` has an inhibition of 9.5%. In the case of `COc1cc2nc(NCCCOC(C)C)n3nc(-c4ccccc4)nc3c2cc1OC`, the inhibition is reported as 11.4%.
